Laboratory results from PubChem BioAssay (NCATS).
Results filed as inconclusive are left out. Active and inactive are the calls of the source. Unless noted, the call rests on the fitted dose curve; in most records, active means well fitted curve in either direction with a large enough effect (not every such curve was filed as active); inconclusive means small, poorly fitted or top-dose-only effect, or another doubt; inactive means flat fitted curve, though single readings scatter.

Columns and labels:
[1] = target: Lysosomal acid glucosylceramidase (Homo sapiens) (UniProt P04062); assay: Glucocerebrosidase-p2 (AID 348; in the data active means potency below about 10 µM; further: potency means the concentration at half of the fitted maximal effect); settings: purified GBA, blue fluorogenic substrate, 40 min
In short: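 Normal human glucocerebrosidase (0.2 nM) with blue fluorogenic substrate (80 uM final) in citrate/phosphate pH 5.9 with 10mM sodium taurocholate, 0.01% tween-20; 40 min RT, NaOH/glycine stop; fluorescence Ex 365/Em 440; AC50 from a titration from 0.6 nM upwards.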

[2] = AP1 Signaling Pathway (AID 357); settings: ME-180 AP-1-bla reporter, EGF-induced, beta-lactamase ratio, 5 h; at 7.69 µM (top of the series) unless noted;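 further: ME-180 reporter cells stimulated with EGF at its EC50 level; on the % scale 0 is the no-effect control and ±100 the full control effect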
In short: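 A ratiometric CCF4 readout (405 nm excitation; 460 and 530 nm emission) quantified AP-1-driven beta-lactamase in ME-180 cells after 5 h with compound and EC50 EGF; AC50 values were derived for activators and inhibitors.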

[3] = target: Cytochrome P450 1A2 (Homo sapiens) (UniProt P05177); assay: p450-cyp1a2 (AID 410; calls by dose curve; further: potency means the concentration at half of the fitted maximal effect;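 on activity change, negative = inhibition: -100% = full effect of reference inhibitor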); settings: recombinant CYP1A2, luciferin-ME demethylation, luminescence; series mostly up to 57 µM
In short: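 20nM CYP1A2, 100uM Luciferin-ME (=Km), 100mM KPO4; cpd 10 min RT; +NADPH regen, 60 min RT; stop/detect 20 min; luminescence. Normalized to furafylline 57 uM = full inhibition.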

[4] = NFAT Signaling Pathway (AID 444); settings: Jurkat NFAT-bla M1, carbachol, beta-lactamase ratio, 5 h; at 7.69 µM (top of the series) unless noted;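 further: carbachol stimulus at about its EC50 of 1 µM final; on the % scale 0 is the no-effect control and ±100 the full control effect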
In short: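 Jurkat cells carrying an NFAT-driven β-lactamase reporter and co-transfected muscarinic M1 receptor were treated with compound plus carbachol (1 uM final, an EC50 level) for 5 h at 37 °C. CCF4 loading followed for 1 h at RT; 460/530 nm ratio gave %activity.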

[5] = Stat Signaling Pathway (AID 446); settings: ME-180 (cervical carcinoma) SIE beta-lactamase reporter, IL-6 stimulated, 5 h; at 7.69 µM (top of the series) unless noted;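 further: ME-180 cervical cancer cells given 40 pM IL-6 alongside compound; SIE-controlled beta-lactamase reporter measured as 460/530 nm FRET emission ratio; on the % scale 0 is the no-effect control and ±100 the full control effect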
In short: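 Overnight-plated ME-180 cells bearing a STAT Inducible Element beta-lactamase reporter; 5 h co-exposure to compound and 40 pM IL-6; values normalized to 300 pM IL-6 and 125 nM JAK inhibitor controls.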

[6] = target: Glucocorticoid receptor (Homo sapiens) (UniProt P04150); assay: GR-EFC Redistribution (AID 451; calls by dose curve; further: potency means the concentration at half of the fitted maximal effect); settings: CHO-K1 GR-EFC translocation, beta-gal luminescence, 2 h
In short: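 CHO-K1 cells stably expressing nuclear-localized β-gal enzyme acceptor and GR fused C-terminally to the enzyme donor fragment; ligand-driven nuclear translocation restores β-gal by complementation. Compounds titrated up to 46 uM final, 2 h at 37 °C; luminescence read.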

[7] = target: Mitogen-activated protein kinase 10 (Mus musculus) (UniProt Q61831); assay: JNK3 AlphaScreen Assay (AID 530); settings: JNK3 lysate, c-Jun phosphorylation; series mostly up to 57.1 µM;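 further: kinase came from lysate of stimulated human HepG2 cells; signal reports phosphorylation of biotinylated GST-cJun 1-79 at Ser73 with 10 µM ATP; on the % scale 0 is the no-effect control and ±100 the full control effect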
In short: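 Biotinylated GST-cJun(1-79) served as substrate for JNK3 in HepG2 lysates stimulated with IL-1beta and TNF-alpha. ATP was 10 uM final, pH 7.6. Ser73 phosphorylation was quantified by AlphaScreen (680 nm excitation).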

[8] = target: 3',5'-cyclic-AMP phosphodiesterase 4B (Homo sapiens) (UniProt Q07343); assay: qHTS Assay for Inhibitors of PDE-IV (AID 607; active means well fitted activation curve with a large enough effect in the main read-out, with a control signal flat, not every such curve was filed as active; further: % of control where 0% means no effect); settings: HEK293 ACTOne CNG channel cells, membrane potential fluorescence; series mostly up to 22.9 µM
In short: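 Live HEK293 cells with a modified cyclic nucleotide-gated (CNG) channel report intracellular cAMP via membrane-potential dye fluorescence (ex 535/em 590 nm). Endogenous PDE-IV was targeted. Compounds were tested at up to 22.9 uM final; RO 20-1724 100 uM served as control.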

[9] = qHTS Assay for Lipid Storage Modulators (AID 1519; calls by dose curve); settings: Drosophila S3 cells, BODIPY lipid droplet/cell ratio, laser cytometry, cells loaded with oleic acid; for activity change, negative = inhibition: at 57.5 µM (top of the series)
In short: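 Cells seeded at 5,000 per well were treated with compounds over a concentration series and loaded with oleic acid (400 uM, as added). Lipid droplet fluorescence (488 nm excitation, 500-530 nm channel) was read by laser-scanning cytometry and normalized to 20 uM Triacsin C.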

[10] = Primary qHTS for small molecule stabilizers of the endoplasmic reticulum resident proteome: Secreted ER Calcium Modulated Protein (SERCaMP) assay (AID 1508630; active means well fitted inhibition curve with a large enough effect; further: on the % scale 0 is the no-effect control and ±100 the full control effect); settings: SH-SY5Y GLuc-SERCaMP (Gaussia luciferase released on ER calcium loss) secretion, thapsigargin, luminescence; series mostly up to 38.4 µM
In short: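 The SH-SY5Y reporter protocol was run at 3 concentrations up to 38.3 uM (primary) or 11 concentrations (follow-up): 16 h compound, 100 nM thapsigargin for 4 h, then extracellular luciferase luminescence.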

[11] = measured here: cell count channel max response
[12] = measured here: lipid channel max response

Sequence of 3',5'-cyclic-AMP phosphodiesterase 4B (Homo sapiens) (Q07343 whole entry, looked up): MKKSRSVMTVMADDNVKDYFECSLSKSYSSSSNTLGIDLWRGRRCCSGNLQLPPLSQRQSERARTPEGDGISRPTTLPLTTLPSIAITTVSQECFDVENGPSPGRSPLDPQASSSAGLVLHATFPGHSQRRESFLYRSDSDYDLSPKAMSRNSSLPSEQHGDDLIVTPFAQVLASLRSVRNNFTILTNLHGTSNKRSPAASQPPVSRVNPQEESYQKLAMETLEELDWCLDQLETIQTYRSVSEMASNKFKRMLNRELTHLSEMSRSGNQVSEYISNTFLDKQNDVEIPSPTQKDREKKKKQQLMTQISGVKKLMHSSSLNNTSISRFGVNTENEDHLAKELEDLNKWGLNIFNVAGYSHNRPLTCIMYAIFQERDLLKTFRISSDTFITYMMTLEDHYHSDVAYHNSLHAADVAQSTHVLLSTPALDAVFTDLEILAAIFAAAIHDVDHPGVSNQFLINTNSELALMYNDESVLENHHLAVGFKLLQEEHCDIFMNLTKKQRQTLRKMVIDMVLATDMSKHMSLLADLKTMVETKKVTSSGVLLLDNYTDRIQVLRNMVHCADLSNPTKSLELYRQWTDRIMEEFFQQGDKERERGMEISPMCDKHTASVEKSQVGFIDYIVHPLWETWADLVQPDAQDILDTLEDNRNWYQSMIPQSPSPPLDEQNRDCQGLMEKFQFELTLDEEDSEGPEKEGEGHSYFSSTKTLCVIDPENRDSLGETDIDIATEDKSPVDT
Sequence of Cytochrome P450 1A2 (Homo sapiens) (P05177 whole entry, looked up): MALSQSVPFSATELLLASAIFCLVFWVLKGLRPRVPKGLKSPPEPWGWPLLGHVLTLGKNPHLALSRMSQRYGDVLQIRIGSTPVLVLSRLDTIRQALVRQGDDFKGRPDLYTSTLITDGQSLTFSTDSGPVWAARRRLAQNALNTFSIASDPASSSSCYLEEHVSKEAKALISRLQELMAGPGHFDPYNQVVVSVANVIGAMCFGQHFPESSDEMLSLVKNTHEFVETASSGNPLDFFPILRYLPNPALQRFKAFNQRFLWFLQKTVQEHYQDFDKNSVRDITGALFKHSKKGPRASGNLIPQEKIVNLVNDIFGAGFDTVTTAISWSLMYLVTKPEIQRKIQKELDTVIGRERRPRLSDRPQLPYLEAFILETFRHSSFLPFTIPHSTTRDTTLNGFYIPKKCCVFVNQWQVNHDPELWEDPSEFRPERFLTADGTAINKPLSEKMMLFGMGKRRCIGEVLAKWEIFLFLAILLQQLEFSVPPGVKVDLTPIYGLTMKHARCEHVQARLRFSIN
Sequence of Glucocorticoid receptor (Homo sapiens) (P04150 whole entry, looked up, the tested form may be a part): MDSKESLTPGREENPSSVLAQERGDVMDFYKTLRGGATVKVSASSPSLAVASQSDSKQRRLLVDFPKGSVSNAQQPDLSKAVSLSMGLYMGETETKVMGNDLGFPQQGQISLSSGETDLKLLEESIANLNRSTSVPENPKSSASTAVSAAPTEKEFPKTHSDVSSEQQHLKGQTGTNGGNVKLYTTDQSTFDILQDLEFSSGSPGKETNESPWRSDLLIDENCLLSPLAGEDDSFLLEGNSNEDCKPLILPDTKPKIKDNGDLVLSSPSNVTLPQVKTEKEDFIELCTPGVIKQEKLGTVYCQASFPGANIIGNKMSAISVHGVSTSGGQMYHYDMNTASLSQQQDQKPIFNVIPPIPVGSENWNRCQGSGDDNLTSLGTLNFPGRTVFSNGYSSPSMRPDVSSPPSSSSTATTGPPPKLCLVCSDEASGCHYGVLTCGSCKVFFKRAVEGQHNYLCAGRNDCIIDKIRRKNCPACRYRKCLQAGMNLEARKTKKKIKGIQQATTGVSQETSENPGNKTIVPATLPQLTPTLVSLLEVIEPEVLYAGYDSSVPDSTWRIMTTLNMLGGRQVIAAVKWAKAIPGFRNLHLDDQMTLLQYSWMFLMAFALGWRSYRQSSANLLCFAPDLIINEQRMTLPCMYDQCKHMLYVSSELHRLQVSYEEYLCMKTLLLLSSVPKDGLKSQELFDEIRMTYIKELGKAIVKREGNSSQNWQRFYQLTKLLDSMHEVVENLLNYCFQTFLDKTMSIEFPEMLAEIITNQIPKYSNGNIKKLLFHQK
Sequence of Lysosomal acid glucosylceramidase (Homo sapiens) (P04062 whole entry, looked up): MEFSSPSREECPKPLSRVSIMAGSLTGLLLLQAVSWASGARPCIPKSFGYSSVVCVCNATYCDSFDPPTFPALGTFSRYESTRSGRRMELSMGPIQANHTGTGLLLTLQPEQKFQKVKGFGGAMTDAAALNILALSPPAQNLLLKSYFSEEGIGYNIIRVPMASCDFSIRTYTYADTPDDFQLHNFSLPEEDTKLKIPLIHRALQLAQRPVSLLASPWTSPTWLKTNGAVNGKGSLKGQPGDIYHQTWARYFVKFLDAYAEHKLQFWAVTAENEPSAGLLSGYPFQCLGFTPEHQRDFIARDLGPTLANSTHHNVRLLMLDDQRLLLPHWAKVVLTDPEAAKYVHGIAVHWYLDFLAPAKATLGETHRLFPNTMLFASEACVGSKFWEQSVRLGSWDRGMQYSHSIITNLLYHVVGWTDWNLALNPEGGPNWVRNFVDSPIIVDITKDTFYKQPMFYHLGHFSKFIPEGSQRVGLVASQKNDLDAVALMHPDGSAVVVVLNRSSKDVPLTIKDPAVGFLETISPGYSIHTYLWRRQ

COCC(=O)N1CCC[C@@]2(CCN(Cc3ccc(C#N)cc3)C2)C1
7.03%: max response [9, 11]
15.9%: max response [9, 12]
inactive: Potency [1] > 11.4 µM | activity change, negative = inhibition [2] -13.6% | Potency [3] | activity change, negative = inhibition [4] 4.93% | activity, negative = inhibition [5] 5.14% | Potency [6] > 46 µM | outcome [7] | Potency [8] | activity change, negative = inhibition [9] 5.07% | Potency [10]

COc1ccc(NC(=O)N2CC3(CCN(S(C)(=O)=O)CC3)C2)cc1
-5.17%: max response [9, 12]
inactive: Potency [1] > 11.4 µM | activity change, negative = inhibition [2] -11.2% | Potency [3] | activity change, negative = inhibition [4] 24.5% | activity, negative = inhibition [5] 5.18% | Potency [6] > 46 µM | outcome [7] | Potency [8] | activity change, negative = inhibition [9] 4.64% | Potency [10]
-10.6%: max response [9, 11]

O=C(c1csnn1)N1CCC[C@@]2(CCN(c3ncccn3)C2)C1
active: Potency [3] 12.6 µM
inactive: Potency [1] > 11.4 µM | activity change, negative = inhibition [2] -0.372% | activity change, negative = inhibition [4] 8.43% | activity, negative = inhibition [5] 1.56% | Potency [6] > 46 µM | outcome [7] | Potency [8] | activity change, negative = inhibition [9] 7.22% | Potency [10]
8.99%: max response [9, 11]
21.1%: max response [9, 12]

COC(=O)N1CCC[C@@]2(CCN(C(=O)Nc3cccc(C#N)c3)C2)C1
inactive: Potency [1] > 11.4 µM | activity change, negative = inhibition [2] -12.4% | Potency [3] | activity change, negative = inhibition [4] 19.3% | activity, negative = inhibition [5] 6.31% | Potency [6] > 46 µM | outcome [7] | Potency [8] | activity change, negative = inhibition [9] 6.94% | Potency [10]
4.39%: max response [9, 11]
15.8%: max response [9, 12]

O=C(Nc1cccc(F)c1)N1CC2(CCN(S(=O)(=O)c3ccccc3)CC2)C1
-11.8%: max response [9, 12]
-8.16%: max response [9, 11]
inactive: Potency [1] > 11.4 µM | activity change, negative = inhibition [2] -8.31% | Potency [3] | activity change, negative = inhibition [4] 22.6% | activity, negative = inhibition [5] -14.1% | Potency [6] > 46 µM | outcome [7] | Potency [8] | activity change, negative = inhibition [9] -4.83% | Potency [10]

CC(C)NC(=O)N1CCC2(CC1)CCN(S(C)(=O)=O)CC2
5.94%: max response [9, 12]
6.33%: max response [9, 11]
inactive: Potency [1] > 11.4 µM | activity change, negative = inhibition [2] -12.4% | Potency [3] | activity change, negative = inhibition [4] 6.9% | activity, negative = inhibition [5] 4.06% | Potency [6] > 46 µM | outcome [7] | Potency [8] | activity change, negative = inhibition [9] -0.0632% | Potency [10]

O=C(c1cnccn1)N1CCC2(CCN(Cc3nccs3)CC2)CC1
4.52%: max response [9, 12]
-0.576%: max response [9, 11]
inactive: Potency [1] > 11.4 µM | activity change, negative = inhibition [2] 2.79% | Potency [3] | activity change, negative = inhibition [4] 9.93% | activity, negative = inhibition [5] 3.3% | Potency [6] > 46 µM | outcome [7] | Potency [8] | activity change, negative = inhibition [9] 2.95% | Potency [10]

CS(=O)(=O)N1CCC2(CCN(C(=O)Nc3cccc(C#N)c3)CC2)CC1
inactive: Potency [1] > 11.4 µM | activity change, negative = inhibition [2] 2.04% | Potency [3] | activity change, negative = inhibition [4] 16.4% | activity, negative = inhibition [5] -21% | Potency [6] > 46 µM | outcome [7] | Potency [8] | activity change, negative = inhibition [9] 2.84% | Potency [10]
-10.5%: max response [9, 12]
-15.9%: max response [9, 11]

CC(C)NC(=O)N1CC[C@@]2(CCCN(C(=O)c3cccn3C)C2)C1
-17.7%: max response [9, 11]
inactive: Potency [1] > 11.4 µM | activity change, negative = inhibition [2] 12.3% | Potency [3] | activity change, negative = inhibition [4] -8.88% | activity, negative = inhibition [5] -1.46% | Potency [6] > 46 µM | outcome [7] | Potency [8] | activity change, negative = inhibition [9] 3.5% | Potency [10]
-8.74%: max response [9, 12]

COCC(=O)N1CCC2(CCCN(C(=O)Nc3cccc(F)c3)C2)CC1
4.52%: max response [9, 11]
inactive: Potency [1] > 11.4 µM | activity change, negative = inhibition [2] -4.55% | Potency [3] | activity change, negative = inhibition [4] 3.84% | activity, negative = inhibition [5] -4.68% | Potency [6] > 46 µM | outcome [7] | Potency [8] | activity change, negative = inhibition [9] 7.2% | Potency [10]
14.2%: max response [9, 12]

CN1CCCC2(CCN(C(=O)c3cccn3C)CC2)C1
16.9%: max response [9, 12]
inactive: Potency [1] > 11.4 µM | activity change, negative = inhibition [2] -4.17% | Potency [3] | activity change, negative = inhibition [4] -4.14% | activity, negative = inhibition [5] 7.29% | Potency [6] > 46 µM | outcome [7] | Potency [8] | activity change, negative = inhibition [9] 1.86% | Potency [10]
11.8%: max response [9, 11]

COc1ccc(C(=O)N2CCC3(CC2)CN(C(=O)NC(C)C)C3)cc1
0.517%: max response [9, 12]
inactive: Potency [1] > 11.4 µM | activity change, negative = inhibition [2] -5.05% | Potency [3] | activity change, negative = inhibition [4] 12.7% | activity, negative = inhibition [5] 0.0305% | Potency [6] > 46 µM | outcome [7] | Potency [8] | activity change, negative = inhibition [9] -0.224% | Potency [10]
-1.09%: max response [9, 11]

O=C(Nc1ccccc1)N1CC2(CCN(C(=O)c3ccco3)CC2)C1
21.9%: max response [9, 11]
inactive: Potency [1] > 11.4 µM | activity change, negative = inhibition [2] -2% | Potency [3] | activity change, negative = inhibition [4] 3.9% | activity, negative = inhibition [5] 4.13% | Potency [6] > 46 µM | outcome [7] | Potency [8] | activity change, negative = inhibition [9] 5.54% | Potency [10]
27.1%: max response [9, 12]

COc1ccccc1CN1CCCC2(CCNCC2)C1
4.5%: max response [9, 11]
inactive: Potency [1] > 11.4 µM | activity change, negative = inhibition [2] -7.6% | Potency [3] | activity change, negative = inhibition [4] -29.2% | activity, negative = inhibition [5] 2.38% | Potency [6] > 46 µM | outcome [7] | Potency [8] | activity change, negative = inhibition [9] 6.8% | Potency [10]
14.4%: max response [9, 12]
